Test results reported in PubChem BioAssay (NCATS).
Records with an inconclusive call do not appear. Entries that show only a call come without a potency. Unmarked numbers belong to inactive results. Activity calls are given as the source filed them. The call rests on the fitted dose curve; in most records, active means well fitted curve in the direction sought with a large enough effect; inconclusive means small, poorly fitted or top-dose-only effect, or another doubt; inactive means no such curve, though single readings can be large; an effect the other way counts as inactive or inconclusive.

How the values were obtained:
[1] = target: Rap guanine nucleotide exchange factor 3 (Homo sapiens) (UniProt O95398); test: Confirmatory qHTS for antagonist of cAMP-regulated guanine nucleotide exchange factor 3 (EPAC1) (AID 1645880); further: nearly all actives have a fitted effect of over 55% in size; further: potency means the concentration at half of the fitted maximal effect
Summary of the method: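 Released BODIPY-GDP fluoresces less than Rap1-bound BODIPY-GDP; the signal is followed at 480/540 nm at 5-min intervals over 30 min, after 5 min at room temperature. Reactions contain 100 nM EPAC1, 250 nM RAP1B-BODIPY-GDP and 50 uM GDP; results are normalized to ATA and DMSO.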

[2] = target: Rap guanine nucleotide exchange factor 3 (Homo sapiens) (UniProt O95398); test: Confirmatory qHTS for agonist of cAMP-regulated guanine nucleotide exchange factor 3 (EPAC1) (AID 1645881); further: nearly all actives have a fitted effect of over 75% in size; further: potency means the concentration at half of the fitted maximal effect;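 on activation: EPAC1 catalysed release of BODIPY-GDP from Rap1B seen as fluorescence loss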
[3] = target: Rap guanine nucleotide exchange factor 4 (Homo sapiens) (UniProt Q8WZA2); test: Confirmatory qHTS for agonist of cAMP-regulated guanine nucleotide exchange factor 4 (EPAC2) (AID 1645884);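 further: nucleotide exchange releases bodipy-GDP from Rap1 and this lowers its fluorescence; nearly all actives have a fitted effect of over 65% in size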; further: potency means the concentration at half of the fitted maximal effect
[4] = target: Rap guanine nucleotide exchange factor 4 (Homo sapiens) (UniProt Q8WZA2); test: Confirmatory qHTS for antagonist of cAMP-regulated guanine nucleotide exchange factor 4 (EPAC2) (AID 1645885); further: nearly all actives have a fitted effect of over 25% in size; further: potency means the concentration at half of the fitted maximal effect
[5] = target: Rap guanine nucleotide exchange factor 3 (Homo sapiens) (UniProt O95398); test: Counterscreen qHTS for antagonist of cAMP-regulated guanine nucleotide exchange factor 3 (EPAC1) (AID 1645888)
Summary of the method: (§1)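 Rap1B–BODIPY-GDP (250 nM) with 50 uM GDP; compounds pin-transferred to 9.74 nM–152 uM final (activator) or from 7.32 nM upwards (inhibitor). Fluorescence Ex/Em 480/540 nm read at 5 and 30 min, then after adding cAMP or buffer, at room temperature.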

[6] = target: Rap guanine nucleotide exchange factor 3 (Homo sapiens) (UniProt O95398); test: Counterscreen qHTS for agonist of cAMP-regulated guanine nucleotide exchange factor 3 (EPAC1) (AID 1645889); further: nearly all actives have a fitted effect of over 40% in size; further: potency means the concentration at half of the fitted maximal effect
Summary of the method: as §1

Rap guanine nucleotide exchange factor 4 (Homo sapiens), sequence (Q8WZA2 whole entry, looked up): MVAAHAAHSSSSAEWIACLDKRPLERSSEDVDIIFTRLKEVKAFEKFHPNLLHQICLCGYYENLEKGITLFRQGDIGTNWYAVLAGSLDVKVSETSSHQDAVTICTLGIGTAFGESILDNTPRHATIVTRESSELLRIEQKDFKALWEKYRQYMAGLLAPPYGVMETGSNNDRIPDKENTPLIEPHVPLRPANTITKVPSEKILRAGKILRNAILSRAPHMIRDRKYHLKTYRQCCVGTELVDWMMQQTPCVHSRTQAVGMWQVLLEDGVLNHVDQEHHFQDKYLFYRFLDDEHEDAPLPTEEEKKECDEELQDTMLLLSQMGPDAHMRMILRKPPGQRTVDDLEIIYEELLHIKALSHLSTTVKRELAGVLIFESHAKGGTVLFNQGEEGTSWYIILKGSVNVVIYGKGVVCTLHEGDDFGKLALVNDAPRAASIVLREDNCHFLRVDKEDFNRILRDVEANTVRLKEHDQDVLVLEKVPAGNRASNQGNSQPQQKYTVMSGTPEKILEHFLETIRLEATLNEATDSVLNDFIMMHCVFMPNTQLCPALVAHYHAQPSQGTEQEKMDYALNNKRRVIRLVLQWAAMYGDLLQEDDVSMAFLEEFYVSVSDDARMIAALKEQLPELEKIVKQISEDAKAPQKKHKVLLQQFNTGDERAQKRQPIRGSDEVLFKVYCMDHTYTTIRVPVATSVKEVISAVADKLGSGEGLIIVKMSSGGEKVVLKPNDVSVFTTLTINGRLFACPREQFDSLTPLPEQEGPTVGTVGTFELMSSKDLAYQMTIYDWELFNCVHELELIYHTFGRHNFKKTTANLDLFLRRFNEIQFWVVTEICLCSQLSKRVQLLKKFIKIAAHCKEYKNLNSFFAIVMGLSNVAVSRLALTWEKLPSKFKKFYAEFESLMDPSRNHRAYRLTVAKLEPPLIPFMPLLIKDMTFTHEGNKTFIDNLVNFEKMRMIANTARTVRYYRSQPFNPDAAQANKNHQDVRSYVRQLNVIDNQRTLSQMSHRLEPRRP
Rap guanine nucleotide exchange factor 3 (Homo sapiens), sequence (O95398 whole entry, looked up): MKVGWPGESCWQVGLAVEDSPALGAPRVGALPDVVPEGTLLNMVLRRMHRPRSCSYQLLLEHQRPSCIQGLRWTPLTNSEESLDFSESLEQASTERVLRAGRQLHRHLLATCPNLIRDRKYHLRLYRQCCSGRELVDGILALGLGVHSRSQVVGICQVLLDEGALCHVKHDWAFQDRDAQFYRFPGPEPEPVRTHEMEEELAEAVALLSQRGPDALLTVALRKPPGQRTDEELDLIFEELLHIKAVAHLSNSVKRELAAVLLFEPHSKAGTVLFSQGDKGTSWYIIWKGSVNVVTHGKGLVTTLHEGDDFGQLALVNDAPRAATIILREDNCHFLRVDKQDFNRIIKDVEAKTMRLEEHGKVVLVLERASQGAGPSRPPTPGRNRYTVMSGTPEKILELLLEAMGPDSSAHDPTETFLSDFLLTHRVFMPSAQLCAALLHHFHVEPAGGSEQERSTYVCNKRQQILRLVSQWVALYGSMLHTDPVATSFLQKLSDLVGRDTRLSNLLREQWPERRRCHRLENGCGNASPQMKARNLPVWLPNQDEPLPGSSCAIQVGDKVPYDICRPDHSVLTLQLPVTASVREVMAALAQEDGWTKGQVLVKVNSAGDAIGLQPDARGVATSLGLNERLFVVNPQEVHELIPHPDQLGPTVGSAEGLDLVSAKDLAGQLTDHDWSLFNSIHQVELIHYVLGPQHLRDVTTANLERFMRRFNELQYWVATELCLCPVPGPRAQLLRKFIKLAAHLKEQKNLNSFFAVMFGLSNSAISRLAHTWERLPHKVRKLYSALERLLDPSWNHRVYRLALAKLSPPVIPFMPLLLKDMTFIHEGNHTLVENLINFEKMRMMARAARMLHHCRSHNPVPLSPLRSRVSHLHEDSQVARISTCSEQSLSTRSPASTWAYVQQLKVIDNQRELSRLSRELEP

| SMILES | Potency [1] | Potency [2] | Potency [3] | Potency [4] | Potency [5] | Potency [6] | activation [3] | activity change, negative = inhibition [5] | activation [6] | outcome [4] |
| --- | --- | --- | --- | --- | --- | --- | --- | --- | --- | --- |
| CCOCCCn1c(=N)c(C(=O)NC(C)c2ccccc2)cc2c(=O)n3cccc(C)c3nc21 (stereo not drawn) | inactive | inactive | inactive | inactive | inactive | inactive |  |  |  |  |
| CCc1nc2c(OCc3ccc(OC(F)F)cc3)cccn2c1N(C)C(=O)c1ccc(OC)cc1 | inactive | inactive | inactive | inactive | inactive | inactive |  |  |  |  |
| O=C(Nc1ccc2nc(-c3ccc4nc[nH]c4c3)[nH]c2c1)c1cccs1 | inactive | inactive |  | inactive |  |  | 3.61% [at 17.1 µM, percent relative to cAMP agonist control] | 8.72% [at 30.8 µM] | 15.6% [at 30.8 µM] |  |
| O=C1Nc2c(Cl)cc(Cl)cc2C1=O | inactive | inactive | inactive | inactive | inactive | 31.6 µM (active) |  |  |  |  |
| COc1ccccc1/C=C/C=C1\Oc2c(ccc(O)c2CN(C)C)C1=O | inactive | 89.1 µM (active) | 112 µM (active) | inactive | inactive | 63.1 µM (active) |  |  |  |  |
| O=C(O)c1ccc(Nc2ncnc3ccccc23)cc1 | inactive | inactive | inactive | inactive | inactive | inactive |  |  |  |  |
| CCOc1nc(C)cc(C)c1S(=O)(=O)c1ccc(Cl)cc1 | inactive | inactive |  | inactive |  |  | -7.98% [at 17.1 µM, percent relative to cAMP agonist control] | 0.426% [at 30.8 µM] | 9.26% [at 30.8 µM] |  |
| CC1C/C(=C/c2cccn2C)C(=O)/C(=C/c2cccn2C)C1 (stereo not drawn) | 16.9 µM (active) | inactive | inactive | inactive | inactive | 79.4 µM (active) |  |  |  |  |
| COc1ccc(S(=O)(=O)N2CCCC2)cc1C(C)C | inactive | inactive |  | inactive |  |  | -3.36% [at 17.1 µM, percent relative to cAMP agonist control] | -3.04% [at 30.8 µM] | 2.24% [at 30.8 µM] |  |
| COCCn1c(SCC(=O)c2ccccc2)nc2cc(C(=O)NC3CCCC3)ccc2c1=O | inactive | inactive | inactive | inactive | inactive | inactive |  |  |  |  |
| CC(=O)C1=C(O)C(=O)N(c2cccc(Br)c2)C1c1ccc(Br)cc1 (stereo not drawn) | 37.9 µM (active) | inactive | inactive | inactive | inactive | inactive |  |  |  |  |
| CCOc1ccc(C(C(=O)NC2CCCC2)N(C(=O)c2snc(C(N)=O)c2N)C2CCCC2)cc1 (stereo not drawn) | inactive | inactive | inactive | inactive | inactive | inactive |  |  |  |  |
| CO/N=C(/COc1ccc(F)cc1)c1ccc(OC)cc1 | inactive | inactive |  | inactive |  |  | -0.137% [at 17.1 µM, percent relative to cAMP agonist control] | -12% [at 30.8 µM] | 2.57% [at 30.8 µM] |  |
| CCCn1c(N)c(C(=O)CSc2n[nH]c(-c3ccc(C)cc3)n2)c(=O)[nH]c1=O | inactive | inactive | inactive | inactive | inactive | inactive |  |  |  |  |
| CC1(Cc2ccc(Cl)cc2)C(=O)Nc2ccc(-c3cccnc3)cc21 (stereo not drawn) | inactive | inactive | inactive | inactive | inactive | inactive |  |  |  |  |
| C/C=C/C(=O)N1c2ccc(C)cc2C(C)=CC1(C)C | inactive | inactive | inactive | inactive | inactive | inactive |  |  |  |  |
| COc1ccc(CCNC(=O)CSc2nc(N)c(C#N)c(-c3cccs3)c2C#N)cc1OC | inactive | inactive |  | inactive |  |  | 3.67% [at 17.1 µM, percent relative to cAMP agonist control] | -17% [at 30.8 µM] | 20.5% [at 30.8 µM] |  |
| Cc1cccc(NC(=S)NC(=O)/C=C/c2ccco2)c1 | 75.7 µM (active) | inactive | inactive | inactive | inactive | inactive |  |  |  |  |
| Cc1onc(-c2ccccc2)c1C(=O)c1c[nH]c(C(=O)NCCCN2CCOCC2)c1 | inactive | inactive |  | inactive |  |  | -2.44% [at 17.1 µM, percent relative to cAMP agonist control] | -20.3% [at 30.8 µM] | -11.1% [at 30.8 µM] |  |

| SMILES | Potency [1] | Potency [2] | Potency [3] | Potency [4] | Potency [5] | Potency [6] | activation [3] | activity change, negative = inhibition [5] | activation [6] | outcome [4] |
| --- | --- | --- | --- | --- | --- | --- | --- | --- | --- | --- |
| CCCC[C@@H]1CNC(=O)C(=O)N1CCc1cccc(F)c1 | inactive | inactive |  | inactive |  |  | 9.22% [at 17.1 µM, percent relative to cAMP agonist control] | -3.55% [at 30.8 µM] | -0.443% [at 30.8 µM] |  |
| COCCN(C)Cc1nc(C(c2ccccc2)c2ccccc2)no1 | inactive | inactive | inactive | 47.8 µM (active) | inactive | inactive |  |  |  |  |
| Cc1onc(-c2c(F)cccc2Cl)c1C(=O)OCC(=O)N(C)c1ccccc1 | inactive | inactive |  | inactive |  |  | 4.47% [at 17.1 µM, percent relative to cAMP agonist control] | -6.38% [at 30.8 µM] | 12.2% [at 30.8 µM] |  |
| CCC(Oc1ccccc1)C(=O)Nc1cc(Cl)ccc1-n1cncn1 (stereo not drawn) | inactive | inactive | inactive | 47.8 µM (active) | inactive | inactive |  |  |  |  |
| COc1ccc(-c2cc(C(F)(F)F)nc(SCC(=O)NCCc3ccccc3)n2)cc1OC | inactive | inactive | inactive | inactive | inactive | inactive |  |  |  |  |
| CCOC(=O)C1CCCCN1Cc1cn(C)nc1-c1ccccc1F (stereo not drawn) | inactive | inactive | inactive | inactive | inactive | inactive |  |  |  |  |
| CC1CCCCC1Nc1nc2ccc(Cl)cc2n2cnnc12 (stereo not drawn) | inactive | inactive | inactive | inactive | inactive | inactive |  |  |  |  |
| COc1cccc(NC(=O)CN(C)C(=O)CNC(=O)c2ccc(Oc3ccccc3)cc2)c1 | inactive | inactive |  | inactive |  |  | 6.73% [at 17.1 µM, percent relative to cAMP agonist control] | -3.89% [at 30.8 µM] | 29.7% [at 30.8 µM] |  |
| Cn1c(Cc2cccs2)nnc1SCc1nc2ccccc2[nH]1 | inactive | inactive |  | inactive |  |  | 2.48% [at 17.1 µM, percent relative to cAMP agonist control] | -1.2% [at 30.8 µM] | 30.7% [at 30.8 µM] |  |
| Cc1ccc(C2(C)NC(=O)N(CC(=O)Nc3ccccc3N3CCCCC3)C2=O)cc1 (stereo not drawn) | inactive | inactive | inactive | inactive | inactive | inactive |  |  |  |  |
| CCC/C(=C1/c2ccccc2C(=O)N1c1ccccc1)c1cnc(OC)nc1 | inactive | inactive | inactive | 37.9 µM (active) | inactive | inactive |  |  |  |  |
| Cc1cc(Br)c2c(c1)C(O)(N1CCCCC1C)C(=O)N2 (stereo not drawn) | inactive | inactive |  | inactive |  |  | 10.3% [at 17.1 µM, percent relative to cAMP agonist control] | -0.193% [at 30.8 µM] | 19.4% [at 30.8 µM] |  |
| Cc1c(OC(C)C(=O)NC(Cc2c[nH]c3ccc(O)cc23)C(=O)O)ccc2c1oc(=O)c1ccccc12 (stereo not drawn) | 13.5 µM (active) | inactive | inactive | inactive | inactive | inactive |  |  |  |  |
| COc1ccc(OC)c(/C=C2\SC(=S)N(NS(=O)(=O)c3ccccc3)C2=O)c1 | 23.9 µM (active) | inactive | inactive | 33.8 µM (active) | inactive | inactive |  |  |  |  |
| Cn1cc(C(=O)N/N=C/C2=C(N3CCOCC3)C(=C\c3ccccc3)/CC2)ccc1=O | inactive | inactive |  | inactive |  |  | -0.586% [at 17.1 µM, percent relative to cAMP agonist control] | -15% [at 30.8 µM] | 5.8% [at 30.8 µM] |  |
| CCNC(C(=O)c1c[nH]c2c(CC)cccc12)c1ccccc1 (stereo not drawn) | inactive | inactive | inactive | inactive | inactive | inactive |  |  |  |  |
| Cc1ccc(-c2csc(NC(=O)/C=C/c3ccco3)c2C(=O)O)cc1 | 25.1 µM (active) | inactive |  | inactive |  |  | 5.44% [at 17.1 µM, percent relative to cAMP agonist control] | -12.5% [at 30.8 µM] | 18.5% [at 30.8 µM] |  |
| CCCCC(Sc1nc2cc3c(cc2c(=O)n1CCCC(=O)NCc1ccc2c(c1)OCO2)OCO3)C(=O)OCC (stereo not drawn) | inactive | inactive | inactive |  | inactive | inactive |  |  |  | inactive [at 12.7 µM] |
| Clc1ccc(-c2cc3ccccc3nc2N2CCOCC2)cc1 | inactive | inactive | inactive | inactive | inactive | inactive |  |  |  |  |
